USP28 block: inhibitors of human USP28 deubiquitinase. 47,000 compounds, 3% hits. purified USP28, Ub-rhodamine cleavage fluorescence, 30 min. inhibition, % at 25 µM. Q96RU2
USP17 block: blocks human USP17 ubiquitin-rhodamine cleavage. 47,000 compounds, 6.5% hits. A8MUK1. AID 1645855. inhibition, % at 50 µM. purified USP17, Ub-rhodamine cleavage fluorescence, 3 h
USP30 inh: inhibitors of human USP30 deubiquitinase; purified USP30, Ub-rhodamine cleavage fluorescence; inhibition, % at 25 µM; 47,000 compounds, 5.3% hits; Q70CQ3
The depositor's hits bear a star; i = inactive; / = no result shown. Most compounds without a hit are left out; they make up all but 11% or so of the library. Cut-off read from the data, not from the text of the source: active = inhibition above about 30%; inactive = the rest.

SMILES | USP28 block | USP17 block | USP30 inh
CCCCC/C=C/C=C/C(=O)OC1C(O)CC(c2ccc3c(c2O)C(=O)c2c(O)cc4cc(C)cc(O)c4c2C3=O)OC1C (configuration not stated) | 36* | 88* | 26
COc1ccccc1CC(=O)Nc1nc2ccccc2[nH]1 | 3 | 60* | 15
O=c1[nH]ccn2nc3c(c12)CCc1ccccc1-3 | / | 36* | /
Cc1cccc(NC(=O)c2nc(N3CCOCC3)c3cnn(C)c3n2)c1 | 19 | 44* | 42*
COCCN1CCOCC2(C1)CN(C(=O)CC1CC1)CCO2 (configuration not stated) | 7 | 0 | 16
O=S(=O)(Cc1nc(-c2ccc3c(c2)OCO3)no1)c1ccc(F)cc1 | -41 | -70 | -208
COc1ccc(CNC(=O)Cn2c(N3CCCC3)nc(C)cc2=O)cc1 | 14 | 9 | 6
Cc1nc2ccc(C(=O)Nc3cc(Cl)cc4cccnc34)cc2nc1C | 10 | 63* | -12
Cn1c2ccccc2c(=O)c2c(=O)n(Cc3ccccc3)c(-c3ccc(C(C)(C)C)cc3)nc21 | -7 | 50* | 2
CC1(C(N)=O)CCN(C(=O)c2ccc(Cc3ccccc3F)nc2)CC1 | -16 | -7 | -7
CCCCC(C)/C=C(C)/C=C(\C)C(N)=O (configuration not stated) | 29 | 27 | 32*
CC(C)=CCc1ccc2cc[nH]c2c1 | -5 | -9 | -26
CN(C(=O)CSc1nnc(-c2cccnc2)o1)c1ccccc1 | 5 | -6 | 2
CC(C)Cc1ccc(-c2cc(-c3ccc(C(F)(F)F)cc3)c(C#N)c(=O)[nH]2)cc1 | 0 | 16 | 15
c1ccc(CCNc2nc3ccccc3s2)cc1 | 35* | -9 | -9
Cc1ccc(CNC(=O)[C@H](C)N2C(=O)N3CCc4c([nH]c5ccccc45)[C@@]3(C)C2=O)cc1 | -20 | -15 | -4
Cn1c(=O)c(C(=O)Nc2ccc(Br)cc2F)nc2ccccc21 | -5 | 46* | 4
COc1ccc(-n2ncc(C(=O)N3CCN(c4cc(C)ccc4C)CC3)c2C2CCNCC2)cc1 | 11 | -18 | 30*
Cc1ccccc1CNC(=O)CCc1c(C)nn(-c2cc(N3CCCC3)ncn2)c1C | -11 | -6 | -34
O=C(Cc1ccccc1F)Nc1nc2ccccc2[nH]1 | -12 | 2 | 14
CC(=O)N1Cc2cc(C)ccc2OC2(CCN(Cc3ccc(OCCO)cc3)CC2)C1 | -17 | -8 | -68
CNC(=O)[C@@]12CCC3(CCN(C(=O)c4cccnc4)CC3)[C@@H]1CN(S(C)(=O)=O)C2 | 4 | 1 | 4
O=C(Nc1ccccc1F)C1CN(C(=O)c2ccc3c(c2)OCO3)C1 | 0 | -2 | -16
O=C(c1ccc(-c2csc(C3CC3)n2)cc1)N1CCOCC1 | -5 | -6 | -2
N#Cc1c(-c2ccccc2)cc(N2CCN(C3CCCCC3)CC2)n2c1nc1ccccc12 | -25 | -26 | -71
SMILES | USP28 block | USP17 block | USP30 inh
Cn1cccc1C(=O)NC1CC(=O)N(c2ccc3c(c2)OCO3)C1 (configuration not stated) | 3 | -4 | -2
COc1ccc(NC(=O)C2c3ccccc3C(=O)N(C3CCCC3)C2c2cccs2)c(OC)c1 (configuration not stated) | 13 | 18 | 40*
Cc1ccc(-n2nc(C)c3nc(CCC(=O)Nc4ccc(OC(F)(F)F)cc4)c(=O)n(C)c32)cc1 | -2 | 4 | 31*
c1ccc(CN2CCN(c3nc4ccccc4n4nnnc34)CC2)cc1 | -289 | -155 | i
O=C(Cn1cnc2c(cnn2-c2ccc(Cl)cc2)c1=O)NCc1ccccc1Cl | 9 | 55* | 29
COc1ccc(N(CC(=O)NCCc2ccc(S(N)(=O)=O)cc2)S(=O)(=O)c2c(C)noc2C)cc1 | 4 | -6 | -88
COc1ccc(CC(=O)N2CCC3(CC2)N=C(c2ccccc2)C(=O)N3)cc1 | 12 | 5 | 22
CC(C)N1CCc2c(sc(NC(=O)CSc3ccc(Cl)cc3)c2C(N)=O)C1 | 24 | 50* | 18
O=C(c1cc(-c2ccn(CC3CC3)n2)n2ccccc12)N1CCC(O)CC1 | -21 | -17 | -70
Cc1nn(-c2nc3ccccc3o2)c2c1C(c1cccc(F)c1F)CC(=O)N2 (configuration not stated) | 16 | 27 | 32*
O=C(c1nnn(-c2ccc(Cl)cc2)c1-c1cccnc1)N1CCc2ccccc2C1 | 8 | / | 17
COc1ccc(C(=O)CSc2ccc3nnc(-c4cccnc4)n3n2)cc1 | -21 | -7 | -19
CC(=O)Nc1cc(CCC2CCN(CCc3ccccc3)CC2)ccn1 | -18 | -30 | -36
CC(C)CC(=O)Nc1ccc(N2CCN(c3ccccc3)C2=O)nc1 | -14 | -2 | -40
COc1ccc(Nc2nc(NCc3ccccc3)c3nccnc3n2)cc1 | 37* | -8 | -12
CCc1ccc2c(c1)[C@]1(C(=O)N2)[C@@H]2C(=O)N(c3ccc4c(c3)OCCO4)C(=O)[C@@H]2[C@@H]2CCCN21 | -73 | -36 | -258
COc1ccc(S(=O)(=O)N2CCN(C(=O)c3cnc4ccccc4n3)CC2)cc1OC | -34 | 24 | -156
CCN(c1ccccc1)S(=O)(=O)c1cc(C(=O)Nc2nc3ccc(OC)cc3s2)c(Cl)cc1Cl | 4 | 16 | -35
N#Cc1c2c(c(-c3ccccc3)n(-c3ccccn3)c1=O)CCCC2 | -20 | -10 | -25
COC1C(O)=C2C(=O)O/C(C)=C/C=C/C=C/C=C/CC(c3ccccc3)NC(=O)/C=C/C=C/C=C\C=C\C2(C)C1O (configuration not stated) | 31* | 43* | -51
CS(=O)(=O)c1ccc2nc(NC(=O)CCCSc3nc4ccccc4[nH]3)sc2c1 | -6 | 20 | -7
COC(=O)c1cc(NC(=O)Nc2cccc(Cl)c2)cc(C(=O)OC)c1 | 4 | 22 | 28
COC(=O)C1CCN(C(=O)CC[C@H]2CNC(=O)[C@@H]3[C@@H](CCN3C3CCCCC3)N2C)CC1 | 31* | -50 | -13
CC(=O)c1ccc(NC(=O)c2nc3ccccc3nc2N2CCN(C)CC2)cc1 | 0 | -2 | -1
O=C(NCc1ccccc1Cl)c1ccc(-c2nnc(-c3ccccc3)o2)cc1 | 8 | 62* | 36*
SMILES | USP28 block | USP17 block | USP30 inh
COc1ccccc1CNC(=O)Nc1cccc2ccccc12 | 4 | 53* | 30*
COc1cccc(N2CCN(C(=O)C3CCN(c4ncccn4)CC3)CC2)c1 | -4 | -3 | -5
COc1cccc(Cn2nc3n(C(C)C)c(=O)c4ccc(C(=O)NC(C)C)cc4n3c2=O)c1 | 10 | 14 | 15
Cc1cccc(NC(=O)CSc2cc(C)c3cc(S(=O)(=O)N(C)C)ccc3n2)c1 | 16 | 8 | 16
Cc1nccc(C2CN(C(=O)c3ccc4[nH]c(C)c(C)c4c3)CCO2)n1 (configuration not stated) | -112 | -90 | -356
Cc1ccc(NC(=O)c2cccc(-n3cnnn3)c2)cc1 | 6 | 11 | 15
COc1ccc(-c2cc(-c3ccc(O)cc3)nc(N)c2C#N)cc1OC | 73* | 46* | 50*
O=C(OC(C(=O)Nc1cccc(S(=O)(=O)N2CCOCC2)c1)c1ccccc1)c1cccnc1 (configuration not stated) | -9 | -1 | -18
CCCCOc1ccc(NC(=O)CCc2c(C)nc3nc[nH]n3c2=O)cc1 | 14 | 19 | 10
Cc1sc2nc(CNCCc3ccc(F)cc3)[nH]c(=O)c2c1-c1ccccc1 | 0 | -39 | -32
CCOC(=O)N1CCN(C(=O)[C@H]2[C@@H]3C[C@@H]4[C@H]2C(=O)O[C@@H]4C3)CC1 | 4 | 12 | 16
O=C(Cn1cnc2c(cnn2-c2cccc(Cl)c2)c1=O)N1CCCC1 | -23 | -23 | -46
